Assay [1] can be described thus: TAMU_PeakParms_SingleDonor1434_QT: Texas A&M University (TAMU) 1.5-hr Human Induced Pluripotent Stem Cell (iPSC)-derived Cardiomyocytes Calcium (Ca+2) Flux Assay for Cardiotoxicity: QT (decay-rise ratio) (AID 2284235; active means hit-call score of the fitted dose curve at least 0.9, where 1 is the maximum). In a few lines:
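iPSC-derived cardiomyocytes (single donor 1434) dosed at 0.2, 1, 10, 100 uM final in 0.5% DMSO, 90 min at 37C. Ca2+ flux fluorescence decay/rise ratio; EC05 (5% increase versus DMSO) as POD, excluding beat-arrest and severe-notch data.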

Assay [2] can be described thus: CCTE_Mundy_HCI_Cortical_NOG_NeuronCount: CCTE's Neurite Outgrowth Assay in rat cortical cells for Neuron Count, Mundy Lab (AID 2284236; active means hit-call score of the fitted dose curve at least 0.9, where 1 is the maximum;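 further: neurons counted by imaging betaIII-tubulin and Hoechst stained cortical cells; cells exposed to compound for about 48 hours before fixation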). In outline: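 Read-out: neuron number by high-content imaging of betaIII-tubulin (Alexa Fluor-488) and Hoechst-labelled rat primary cortical cells.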
Assay [3] in a line: CCTE_Mundy_HCI_Cortical_NOG_BPCount: CCTE's Neurite Outgrowth Assay in rat cortical cells for Branch Point Count, Mundy Lab (AID 2284237).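 On AC50: branch points counted about two days after chemical exposure.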 In a few lines: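 Measured 50.33 h after dosing, this morphology endpoint uses rat primary cortical cultures labelled for betaIII-tubulin. Branch points are quantified by high-content imaging, with DMSO as negative control and baseline.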

Assay [4] can be described thus: CCTE_Mundy_HCI_hNP1_Casp3_7: CCTE's Caspase-Glo 3/7 Assay in human neuroprogenitor cells for Apoptosis, Mundy Lab (AID 2284240). In a few lines:
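Luminescent caspase-3/7 readout, 26.5 h post-dose, in human neural progenitor cells from WA09 embryonic stem cells. Cells grew 40–44 h at 37 °C, 5% CO2 before chemical addition. Activity analysed as signal increase over DMSO baseline.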

Assay [5] is described as follows: CCTE_Mundy_HCI_hNP1_CellTiter: CCTE's Cell Titer-Glo 2 Assay in human neuroprogenitor cells for Viability, Mundy Lab (AID 2284241; active means hit-call score of the fitted dose curve at least 0.9, where 1 is the maximum). In outline: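 Viability read as luminescent ATP content (CellTiter-Glo, 30 min room temperature) twenty-four hours after dosing, relative to DMSO. Cells: WA09-derived hNP1 neuroprogenitors on poly-L-ornithine/laminin, plated 40 to 44 hours before chemical.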
(In general: In ATP-based viability assays light output follows the ATP content of the culture.)

The nature of assay [6]: CCTE_Mundy_HCI_Cortical_Synap_Neur_Matur_NeuronCount: CCTE's Synaptogenesis and Neurite Maturation Assay in rat cortical cells for Neuron Count, Mundy Lab (AID 2284242; active means hit-call score of the fitted dose curve at least 0.9, where 1 is the maximum;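 on AC50: hits reduce neuron count versus DMSO baseline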). In a few lines:
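Rat primary cortical cells, AraC added at DIV 5, dosed with media change from DIV 7 to DIV 12. Fixed, Hoechst-stained and immunolabelled for MAP2 and synaptophysin; neuron number counted by high-content imaging, loss fitted versus DMSO.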

A short description of assay [7]: TAMU_HCS_1.5hr_SingleDonor1434_Cytotoxicity: Cytotoxicity Assessment using High-content Screening (HCS) Fluorescent Imaging for the Texas A&M University (TAMU) 1.5-hr Human Induced Pluripotent Stem Cell (iPSC)-derived Cardiotoxicity Assay (AID 2284234; active means hit-call score of the fitted dose curve at least 0.9, where 1 is the maximum). In outline:
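Human iPSC-derived cardiomyocytes dosed at 0.2, 1, 10, 100 uM final (0.5% DMSO) for 90 min at 37 C. Hoechst 33342-stained nuclei counted by 10x high-content imaging; POD is EC10, a 10% drop in total cell count versus DMSO.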

Assay [8] is described as follows: UKN2_HCS_IMR90_cell_viability: Viability Assessment in the University of Konstanz (UKN) Leist Lab Neural Crest Cell Migration Assay in human induced IMR90 Pluripotent Stem Cells (UKN2) (AID 2284233).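 Further: viability of neural crest cells differentiated from IMR90 iPSC measured by calcein-AM fluorescence imaging; cells exposed to compound for 24 h after a 24 h migration phase.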 In outline:
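Neural crest cells derived from IMR90 iPSC migrate into a stopper-free zone for 24 h in EGF/FGF medium, then are exposed to compound for 24 h. Viability assessed by calcein-AM and Hoechst staining with high-content imaging, fitted bidirectionally versus DMSO.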

Read-out in assay [9]: Interleukin 6 (IL6), IL6 (gene 3569)
Briefly: BSK_BT_xIL6: BioMAP Diversity Plus: BT Assay for Interleukin 6 (IL6) Biomarker Activity (AID 2284228). The note with it: primary human B cells with PBMC. In outline: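 Human B cell plus PBMC co-culture exposed to test chemical for 24 h; secreted IL-6 quantified by Luminex xMAP bead assay. Activity fitted in the positive direction against DMSO as negative control and baseline.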

Read-out in assay [10]: Interleukin 17A (IL17A), IL17A (gene 3605)
Kind of assay: BSK_BT_xIL17A: BioMAP Diversity Plus: BT Assay for Interleukin 17A (IL17A) Biomarker Activity (AID 2284229). The settings on record: primary human B cells with PBMC. In a few lines: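 B cells co-cultured with PBMC were exposed to test chemicals, and secreted IL-17A was quantified 24 h after dosing by Luminex xMAP bead immunoassay. Activity was fitted in the gain direction against DMSO as baseline.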

Read-out in assay [11]: Tumor necrosis factor (Homo sapiens) (UniProt P01375)
Briefly: BSK_BT_xTNFa: BioMAP Diversity Plus: BT Assay for Tumor necrosis factor alpha (TNF-alpha) Biomarker Activity (AID 2284230). The settings on record: primary human B cells with PBMC. In outline:
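Human primary co-culture of B cells and peripheral blood mononuclear cells; TNF-alpha in supernatant, 24 h post-dose, Luminex multiplex; DMSO = baseline.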

Read-out in assay [12]: Vascular cell adhesion molecule 1 (VCAM1), VCAM1 (gene 7412)
Kind of assay: BSK_MyoF_VCAM1: BioMAP Diversity Plus: MyoF Assay for Vascular cell adhesion molecule 1 (VCAM1) Biomarker Activity (AID 2284231). The settings on record: primary human lung fibroblasts. In outline: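 Primary human lung fibroblasts were dosed with test chemical for 24 h, then cell-surface VCAM-1 was measured by ELISA. Activity was fitted in the positive direction against DMSO as negative control and baseline.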

Read-out in assay [13]: Collagen I, COL1A1 (gene 1277)
Kind of assay: BSK_MyoF_CollagenI: BioMAP Diversity Plus: MyoF Assay for Collagen I Biomarker Activity (AID 2284238). The note with it: primary human lung fibroblasts. In outline:
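Human lung fibroblasts were exposed to test chemical for 24 h, then Collagen I was quantified by ELISA. Activity was fitted in the increasing direction against DMSO as the negative control and baseline.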

Read-out in assay [14]: Collagen III, COL3A1 (gene 1281)
Briefly: BSK_MyoF_CollagenIII: BioMAP Diversity Plus: MyoF Assay for Collagen III Biomarker Activity (AID 2284239). The note with it: primary human lung fibroblasts. In outline: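 Human lung fibroblasts were dosed with chemicals and, 24 hours later, collagen III was measured by ELISA. Activity was fitted in the positive direction against the DMSO negative-control baseline.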

Read-out in assay [15]: Interleukin 17F (IL17F), IL17F (gene 112744)
Briefly: BSK_BT_xIL17F: BioMAP Diversity Plus: BT Assay for Interleukin 17F (IL17F) Biomarker Activity (AID 2284243). The settings on record: primary human B cells with PBMC. In outline:
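B cell/PBMC co-culture (human primary), 24 h compound exposure; sIL-17F by Luminex xMAP; gain-of-signal fit vs DMSO baseline.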

Read-out in assay [16]: Actin alpha 1 (ACTA1), ACTA1 (gene 58)
Kind of assay: BSK_MyoF_ACTA1: BioMAP Diversity Plus: MyoF Assay for Actin alpha 1 (ACTA1) Biomarker Activity (AID 2284244). The note with it: primary human lung fibroblasts. In outline: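 Human lung fibroblast (MyoF system) cultures dosed with test chemical; alpha-SMA measured by ELISA 24 h after dosing, normalized to DMSO control. Cytotoxicity tracked in parallel cultures by SRB total-protein staining.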

Read-out in assay [17]: Interleukin 2 (IL2), IL2 (gene 3558)
Briefly: BSK_BT_xIL2: BioMAP Diversity Plus: BT Assay for Interleukin 2 (IL2) Biomarker Activity (AID 2284245). The note with it: primary human B cells with PBMC. In outline:
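Human B cell plus PBMC co-culture, 24 h after chemical dosing; secreted IL-2 quantified by Luminex xMAP multiplex, fitted for signal gain against DMSO baseline.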

Read-out in assay [18]: Basic fibroblast growth factor (bFGF), FGF2 (gene 2247)
Kind of assay: BSK_MyoF_bFGF: BioMAP Diversity Plus: MyoF Assay for Basic fibroblast growth factor (bFGF) Biomarker Activity (AID 2284246). The note with it: primary human lung fibroblasts. In outline:
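Human lung fibroblast cultures were dosed and measured 24 h later in 96-well format. bFGF biomarker levels quantified by ELISA, with activity fitted in the positive direction against DMSO.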

Read-out in assay [19]: Collagen IV, COL4A1 (gene 1282)
Kind of assay: BSK_MyoF_CollagenIV: BioMAP Diversity Plus: MyoF Assay for Collagen IV Biomarker Activity (AID 2284247). The note with it: primary human lung fibroblasts. In outline:
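Primary human lung fibroblasts (MyoF system) dosed 24 h; Collagen IV measured by ELISA. Activity fitted in positive direction against DMSO; cytotoxicity tracked by SRB total-protein staining in parallel cultures.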

Assay [20] can be described thus: UKN4_HCS_LUHMES_cell_viability: Viability Assessment in the University of Konstanz (UKN) Leist Lab Neurite Outgrowth Assay in human LUHMES cells (UKN4) (AID 2284232). In a few lines:
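LUHMES precursors differentiated 2 days, replated at 30000 cells/well without cAMP/GDNF, then compound-treated 24 h. Viability from Hoechst H-33342 and calcein-AM live staining (30 min) by high-content fluorescence imaging; bidirectional fit versus DMSO.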

Inconclusive results are not listed. The source made the active and inactive calls. How the source made its calls, unless noted: active means hit-call score of the fitted dose curve at least 0.9, where 1 is the maximum; inactive means score below 0.9.

Chain of Tumor necrosis factor (Homo sapiens) (P01375 whole entry, looked up): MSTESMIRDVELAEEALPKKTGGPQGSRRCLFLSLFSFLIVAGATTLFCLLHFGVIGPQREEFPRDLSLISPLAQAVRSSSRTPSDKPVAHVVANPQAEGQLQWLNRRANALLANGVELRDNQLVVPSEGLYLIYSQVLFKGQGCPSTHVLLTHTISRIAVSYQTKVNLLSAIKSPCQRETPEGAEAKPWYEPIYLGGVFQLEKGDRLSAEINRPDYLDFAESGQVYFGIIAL

A word on the AC50: it is the concentration at which the activity in the assay is half-maximal. Consider `CC1(C)C(C=C(Cl)Cl)C1C(=O)OCc1cccc(Oc2ccccc2)c1` (configuration not stated), for which the result in assay [1], in [4] and in assay [5] was inactive. The results for the half-maximal activity concentration (AC50) in assay [2], in assay [3] and in assay [6] were 78.4 µM (active), 84.5 µM (active) and 5.69 µM (active), respectively.

As for `CC(=O)[C@H]1CC[C@H]2[C@@H]3CCC4=CC(=O)CC[C@]4(C)[C@H]3CC[C@]12C`, the call in assay [7] and in assay [1] was inactive.

In the case of `CC(C)(c1ccc(O)cc1)c1ccc(O)cc1`, the compound was called inactive in assay [7], in assay [1], in assay [2] and in assay [6].

Take `Cc1nn(C)c(Oc2ccccc2)c1C=NOCc1ccc(C(=O)OC(C)(C)C)cc1`: the concentration at half-maximal activity (AC50) is 14 µM (active) in [8]; 0.327 µM (active) in [2]; 0.014 µM (active) in assay [3]; 8.5 µM (active) in assay [4]; 0.00225 µM (active) in [6].

`O=C(O)c1ccccc1`: the outcome in assay [1], in assay [2], in assay [3], in assay [4] and in assay [5] was inactive.

On to `C#CCOC(=O)[C@@H](C)Oc1ccc(Oc2ncc(Cl)cc2F)cc1`, for which the compound was classed as inactive in assay [8], in [2], in assay [3], in assay [4], in assay [5] and in assay [6].

For the compound `COCCO`, the outcome in assay [9], in assay [10], in [11], in [12], in assay [7] and in assay [13] was inactive. The result in [14], in [15], in [16], in [17], in assay [18] and in assay [19] was inactive.

With `CCCN(CCC)C(=O)SCC`, the compound was called inactive in [8], in assay [4] and in [5].

On to `CCN(CC)C(=O)c1cccc(C)c1`, for which the result in assay [8], in assay [2], in assay [3], in [4], in [5] and in assay [6] was inactive.

As for `CCC(C)OC(=O)N1CCCCC1CCO` (configuration not stated), the result in assay [9], in [10], in assay [11], in assay [12], in assay [13] and in [14] was inactive. Further, the outcome in [15], in [16], in assay [17], in assay [18] and in assay [19] was inactive.

As for `c1ccc2[nH]c(-c3cscn3)nc2c1`, the call in assay [7] and in assay [1] was inactive.

Turning to `S=C(S)NCCNC(=S)S.[Mn+2].[S-]C([S-])=NCCN=C([S-])[S-].[Zn+2]`, the outcome in [3] and in assay [4] was inactive.

For `S=C([S-])NCCNC(=S)[S-].[Mn+2]`, the AC50 in [20] is 3.31 µM (active); in assay [8], 16.1 µM (active). Moreover, the compound was classed as inactive in assay [4] and in [6].

Take `N#CSCSc1nc2ccccc2s1`: the concentration at half-maximal activity (AC50) was 4.1 µM (active) in [9]; 4.06 µM (active) in [10]; 7.28 µM (active) in [11]; 4.37 µM (active) in assay [12]; 5.73 µM (active) in assay [13]; 5.71 µM (active) in [14]. The concentration at half-maximal activity (AC50) in [15] was 4.93 µM (active); in assay [16], 4.21 µM (active); in assay [17], 5.16 µM (active); in assay [18], 10.6 µM (active); in assay [19], 6.4 µM (active).

Turning to `CSC(=O)c1cccc2nnsc12`, the compound was classed as inactive in assay [3], in assay [4] and in assay [5].
